Among the data in a collection of fitness landscapes (doi:10.1038/s41467-024-54723-y) are TetR repression strength values, retold here.

In all, about 18,000 sequences were measured (“TetR repression strength (sort-seq, GFP reporter)”: median about 0.23, highest 2% from about 0.68 on). The full list was thinned out, with the highest values kept by preference.

TetR (class B, Tn10), sequence (P04483 whole entry): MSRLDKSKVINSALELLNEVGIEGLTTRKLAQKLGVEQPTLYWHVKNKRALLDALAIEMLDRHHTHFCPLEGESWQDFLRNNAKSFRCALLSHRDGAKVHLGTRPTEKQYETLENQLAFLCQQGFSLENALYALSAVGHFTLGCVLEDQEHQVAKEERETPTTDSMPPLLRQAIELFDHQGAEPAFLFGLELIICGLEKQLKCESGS

The experiment addresses TetR (class B, Tn10) (UniProt P04483). Kind of experiment: TetR repression strength (sort-seq, GFP reporter) (relative to tetO2 = 1); higher = stronger repression. Particulars: E. coli. The essentials: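 In LB with 50 µg/mL chloramphenicol, E. coli SIG10-MAX holding a low-copy library with eight randomized operator positions between a constitutive promoter and sfGFP, plus constitutive TetR, grew for 5 h at 37 °C. FACS then sorted 10^6 cells into 13 fluorescence bins for Illumina sequencing of each bin. Repression strength equals the top bin index plus one less the read-weighted mean bin, normalized to the unaltered operator. Values from three independent transformations were averaged when reads were ≥30 in every replicate and the CV was ≤0.5.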
In the case of TCCCAAGTAGTCACGGAGA, the TetR repression strength is 0.295.

TCCCGCTCAGTGGTAGAGA showed a TetR repression strength of 0.428.

Turning to TCCCTTGGAGTCATGGAGA, the TetR repression strength worked out at 0.307.

TCCCGCGTAGTTACCGAGA: the TetR repression strength was found to be 0.161.

TCCCGTCGAGTCCCGGAGA yielded a TetR repression strength of 0.402.

On to TCCCGGTTAGTTGAGGAGA, for which the TetR repression strength is 0.12.

TCCCCAGAAGTGGTAGAGA had a TetR repression strength of 0.255.

In turn, TCCCTATCAGTGAGCGAGA gave a TetR repression strength of 0.73.

For the sequence TCCCTAAGAGTAAAAGAGA, the TetR repression strength worked out at 0.839.

For the sequence TCCCAAGTAGTGGGGGAGA, the TetR repression strength came out at 0.133.

As for TCCCCATGAGTCGTCGAGA, the TetR repression strength stood at 0.214.

Take TCCCGGGAAGTAGGCGAGA: the TetR repression strength stood at 0.849.

Regarding TCCCCTTAAGTCGAGGAGA, the TetR repression strength was 0.157.

The sequence TCCCTTCAAGTGCTCGAGA came in with a TetR repression strength of 0.24.

TCCCGACAAGTGATAGAGA: the TetR repression strength was 0.642.

TCCCTTTCAGTTACAGAGA: the TetR repression strength worked out at 0.363.

Turning to TCCCCGCCAGTCCAGGAGA, the TetR repression strength came out at 0.104.

In turn, TCCCTGGTAGTGACCGAGA gave a TetR repression strength of 0.116.

In turn, TCCCGATTAGTCTTTGAGA had a TetR repression strength of 0.0932.

With TCCCTATCAGTCATAGAGA, the TetR repression strength was determined as 0.924.

In the case of TCCCGTAGAGTCTCAGAGA, the TetR repression strength stood at 0.257.

In the case of TCCCTGATAGTTCGAGAGA, the TetR repression strength was determined as 0.244.

TCCCACCAAGTCAATGAGA yielded a TetR repression strength of 0.943.

The sequence TCCCACCGAGTTTTTGAGA returned a TetR repression strength of 0.46.

Regarding TCCCGGGGAGTTACAGAGA, the TetR repression strength turned out to be 0.903.

In the case of TCCCAGTCAGTGAAAGAGA, the TetR repression strength was found to be 0.62.

In turn, TCCCACTTAGTAAGTGAGA showed a TetR repression strength of 0.141.

Sequence TCCCTAAGAGTTGGTGAGA came in with a TetR repression strength of 0.137.

TCCCATACAGTTGGAGAGA registered a TetR repression strength of 0.37.

Sequence TCCCCAGGAGTGGGCGAGA yielded a TetR repression strength of 0.894.

TCCCTTGTAGTCTTGGAGA displayed a TetR repression strength of 0.287.

In turn, TCCCTTGAAGTATCGGAGA gave a TetR repression strength of 0.146.

For TCCCAGCAAGTTATGGAGA, the TetR repression strength came out at 0.701.

In turn, TCCCTATCAGTACGTGAGA had a TetR repression strength of 0.349.

Regarding TCCCTATCAGTGCTCGAGA, the TetR repression strength stood at 0.993.

In turn, TCCCTATCAGTTACGGAGA returned a TetR repression strength of 0.484.

In turn, TCCCGTATAGTCTGTGAGA came in with a TetR repression strength of 0.0605.

Consider TCCCCTAGAGTGCGCGAGA, for which the TetR repression strength was 0.901.

Regarding TCCCAATCAGTGTGTGAGA, the TetR repression strength is 0.101.

Turning to TCCCTACTAGTAGTAGAGA, the TetR repression strength is 0.389.

As for TCCCGTCGAGTGCCGGAGA, the TetR repression strength was 0.363.

For the sequence TCCCCGTCAGTGCGCGAGA, the TetR repression strength worked out at 0.229.

As to TCCCAGCAAGTGAGTGAGA, the TetR repression strength is 0.201.

In turn, TCCCTATGAGTTCCCGAGA displayed a TetR repression strength of 0.289.

In turn, TCCCTATTAGTCCCAGAGA yielded a TetR repression strength of 0.32.

With TCCCTGGTAGTTGCTGAGA, the TetR repression strength worked out at 0.189.

In the case of TCCCTCCGAGTGCAGGAGA, the TetR repression strength is 0.492.

The sequence TCCCTATCAGTGGGTGAGA came in with a TetR repression strength of 0.554.

For the sequence TCCCGTGTAGTTGTTGAGA, the TetR repression strength amounted to 0.0138.

TCCCTATGAGTTTAAGAGA: the TetR repression strength is 1.03.

Sequence TCCCTATGAGTGACCGAGA yielded a TetR repression strength of 0.604.

TCCCTGAAAGTCTACGAGA came in with a TetR repression strength of 0.815.

In turn, TCCCAATCAGTCATCGAGA displayed a TetR repression strength of 0.557.

In turn, TCCCCTTGAGTATGTGAGA displayed a TetR repression strength of 0.409.

TCCCCCGAAGTTAAGGAGA came in with a TetR repression strength of 0.155.

In the case of TCCCCAGTAGTCGCTGAGA, the TetR repression strength came to 0.311.

The sequence TCCCTTCAAGTGCCGGAGA had a TetR repression strength of 1.13.

Turning to TCCCCAAGAGTTATAGAGA, the TetR repression strength was found to be 0.281.

TCCCACCTAGTCTGCGAGA had a TetR repression strength of 0.302.

For TCCCACTTAGTTGCTGAGA, the TetR repression strength came to 0.19.

For the sequence TCCCAATAAGTGTGCGAGA, the TetR repression strength turned out to be 0.242.

TCCCGGGGAGTGGCTGAGA: the TetR repression strength was determined as 0.301.

TCCCGTTAAGTGCGAGAGA had a TetR repression strength of 0.109.

In turn, TCCCTACCAGTGCAAGAGA came in with a TetR repression strength of 0.199.

In turn, TCCCGTTTAGTATTTGAGA returned a TetR repression strength of 0.713.

As to TCCCTTCAAGTGCCCGAGA, the TetR repression strength amounted to 0.415.

On to TCCCCTTGAGTTGAGGAGA, for which the TetR repression strength is 0.707.

In the case of TCCCCGGTAGTTTGCGAGA, the TetR repression strength was determined as 0.971.

With TCCCTATCAGTGGGGGAGA, the TetR repression strength was determined as 0.378.

TCCCAAATAGTCGTGGAGA: the TetR repression strength turned out to be 0.415.

For TCCCTGTGAGTGCCGGAGA, the TetR repression strength is 0.164.

TCCCCAGTAGTCCCTGAGA: the TetR repression strength is 0.945.

TCCCGGGGAGTTAGGGAGA: the TetR repression strength was found to be 0.346.

For TCCCTCTCAGTTGATGAGA, the TetR repression strength came to 0.736.

Consider TCCCTGCCAGTGATAGAGA, for which the TetR repression strength turned out to be 0.646.

Take TCCCTAGCAGTTGTAGAGA: the TetR repression strength came to 0.509.

In turn, TCCCCAGGAGTCTAGGAGA displayed a TetR repression strength of 0.284.

Sequence TCCCACTCAGTATGTGAGA displayed a TetR repression strength of 0.108.

TCCCTGTCAGTTGGAGAGA had a TetR repression strength of 0.36.

In turn, TCCCTGTCAGTGAGAGAGA came in with a TetR repression strength of 0.444.

TCCCCTGGAGTTGGGGAGA returned a TetR repression strength of 1.09.

Sequence TCCCGTCGAGTGTCAGAGA displayed a TetR repression strength of 0.263.

Regarding TCCCAAAGAGTGGGGGAGA, the TetR repression strength is 0.217.

TCCCGTCTAGTCTTTGAGA registered a TetR repression strength of 0.366.

For the sequence TCCCTATCAGTTATCGAGA, the TetR repression strength was 0.859.

As for TCCCGCTTAGTCCTCGAGA, the TetR repression strength was 0.44.

Consider TCCCGTTGAGTATATGAGA, for which the TetR repression strength came out at 0.229.

With TCCCTGTCAGTTGGCGAGA, the TetR repression strength was found to be 0.874.

TCCCGTCGAGTGAAGGAGA yielded a TetR repression strength of 0.311.

Consider TCCCTAACAGTGATTGAGA, for which the TetR repression strength is 0.745.

Regarding TCCCGATAAGTAGAAGAGA, the TetR repression strength was 0.585.

Sequence TCCCTATGAGTTTGAGAGA registered a TetR repression strength of 0.33.

Regarding TCCCTTTCAGTAATAGAGA, the TetR repression strength amounted to 0.745.

TCCCTAGCAGTTGAGGAGA showed a TetR repression strength of 0.0558.

For the sequence TCCCCTCGAGTGCCGGAGA, the TetR repression strength amounted to 0.442.

Consider TCCCTATCAGTTTTCGAGA, for which the TetR repression strength was determined as 0.523.

For the sequence TCCCAGCGAGTCCAGGAGA, the TetR repression strength is 0.27.

TCCCTATCAGTCAAAGAGA showed a TetR repression strength of 0.636.

The sequence TCCCTCTTAGTTTGCGAGA displayed a TetR repression strength of 0.796.

For the sequence TCCCGTTGAGTAGGGGAGA, the TetR repression strength is 0.0793.

Sequence TCCCGGACAGTGAGAGAGA gave a TetR repression strength of 0.246.

For the sequence TCCCTGTAAGTCGTGGAGA, the TetR repression strength came to 0.309.

Regarding TCCCCACAAGTGGATGAGA, the TetR repression strength was found to be 1.22.

As for TCCCAAATAGTGTGGGAGA, the TetR repression strength was found to be 0.459.

TCCCTAACAGTGGAAGAGA: the TetR repression strength is 0.299.

As for TCCCCAGCAGTGAGGGAGA, the TetR repression strength was found to be 0.0743.

Sequence TCCCATAAAGTTCAAGAGA returned a TetR repression strength of 0.224.
